Shown are actives, neighbours in structure and some others; about 3.1% of the full set was active somewhere.
esBAF inh – inhibitors of esBAF chromatin remodeling in mouse ES cells. Bmi1-luciferase knock-in reporter, 24 h; 100% = twice the neutral-well signal. reporter increase, % at 12.5 µM. actives 2% (n = 350,000); in the data active = activation above about 40%; inconclusive = no clear call, values can overlap the other calls;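 also: 0% = median of the plate's neutral control wells and 100% = double that signal; a rise in the Bmi1 reporter signal indicates esBAF inhibition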
MITF TRPM1 HTS – activators of MITF-driven TRPM1 promoter activity in SK-MEL-5 cells; activation, % at 12.5 µM; SK-MEL-5 TRPM1-promoter luciferase, 24 h; % of positive control, neutral wells = 0; AID 588334; actives 0.75% (n = 300,000);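 active = mean activation of at least 80% with every replicate also reaching 80%; inconclusive = mean reaches 80% but some replicate falls short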;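 also: 0% = neutral control wells and 100% = parthenolide positive control wells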
Wnt bcat act – Wnt/beta-catenin pathway activation; Wnt/beta-catenin reporter cell assay, activator, plate reader; activation, % at 9.35 µM; actives 1.2% (n = 300,000); AID 743398; in the data active = activation above about 30%, passing the limit was not always enough; inconclusive = no clear call, values can overlap the other calls;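 also: 0% = neutral control wells and 100% = positive control wells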
Statin myotox sup – suppressors of simvastatin-induced myotoxicity in C2C12 myotubes; ATP luminescence, 48 h; scaled: DMSO 0, geranylgeraniol control 100; rescue of ATP level, % at 7.49 µM; actives 0.78% (n = 330,000); AID 602340;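 active = mean ATP rescue above about 67%, or every replicate alone reaching that limit, limit read from the data, passing the limit was not always enough; inconclusive = no clear call, values can overlap the other calls; inactive = mean under the limit and some replicate under it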;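 also: myotubes were challenged with 10 µM simvastatin during compound exposure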
Rtt109 Vps75 – inhibitors of Candida albicans Rtt109/Vps75 histone acetyltransferase; AID 540336; actives 0.16% (n = 330,000); inhibition, % at 34.9 µM; purified Rtt109/Vps75, ThioGlo CoA-SH fluorescence, 4 h; Q5AAJ8;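 active = inhibition of at least 50% in every replicate; inconclusive = best replicate reaches 50% inhibition but some replicates fall short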
Target sequence (Q5AAJ8 whole entry, looked up): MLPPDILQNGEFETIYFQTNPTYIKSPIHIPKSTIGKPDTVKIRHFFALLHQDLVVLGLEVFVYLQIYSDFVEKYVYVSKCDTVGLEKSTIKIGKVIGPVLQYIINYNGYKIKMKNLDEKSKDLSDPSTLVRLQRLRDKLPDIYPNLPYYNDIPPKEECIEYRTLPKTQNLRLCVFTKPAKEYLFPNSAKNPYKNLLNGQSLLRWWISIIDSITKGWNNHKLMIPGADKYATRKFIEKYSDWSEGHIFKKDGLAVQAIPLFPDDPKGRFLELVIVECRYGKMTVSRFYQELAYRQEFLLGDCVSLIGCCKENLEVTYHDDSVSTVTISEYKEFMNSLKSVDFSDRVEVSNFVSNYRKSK
An asterisk follows results filed as active; ? = inconclusive; / = no result shown.

SMILES	esBAF inh	MITF TRPM1 HTS	Wnt bcat act	Statin myotox sup	Rtt109 Vps75
C[C@@H]1CN([C@@H](C)CO)C(=O)c2cc(NS(=O)(=O)c3ccc(F)cc3)ccc2O[C@@H](C)CCCCO[C@@H]1CN(C)C(=O)c1ccccc1	2	/	/	/	/
CCOC(=O)c1c(NCC2CCCO2)c2ccccc2[nH]c1=O (configuration not stated)	/	40	/	/	17
COc1ccc(NN=Nc2ccc([N+](=O)[O-])cc2)cc1	49*	99*	8	25	10
CC(=O)Oc1cccc(NC(=O)c2ccc3c(c2)C(=O)N(CC(C)C)C3=O)c1	44*	2	27	1	-3
COC(=O)c1cc(C)nc(Nc2nc(C(N)Cc3ccc(F)cc3)cs2)n1 (configuration not stated)	2	/	-1	1	/
O=C(C[C@@H]1CC[C@@H](NC(=O)C2CCOCC2)[C@@H](CO)O1)Nc1ccc(-c2ccccc2)cc1	-10	/	/	-5	/
C/C=C/c1ccc2c(c1)O[C@@H](CN(C)S(=O)(=O)c1ccc(F)cc1)[C@@H](C)CN([C@@H](C)CO)S2(=O)=O	2	/	/	30	/
CC(C)c1ccc(N(C(=O)c2ccco2)C(C(=O)NC2CCCC2)c2ccncc2)cc1 (configuration not stated)	47*	47	5	-1	23
C[C@H]1CN([C@@H](C)CO)C(=O)c2cc(NC(=O)Nc3ccc4c(c3)OCO4)ccc2O[C@H]1CN(C)Cc1ccccc1	-4	/	/	-12	/
Cc1ccc(S(=O)(=O)N(C)C[C@H]2Oc3ccc(NC(=O)Nc4ccccc4)cc3CC(=O)N([C@H](C)CO)C[C@@H]2C)cc1	2	/	/	-78	/
COc1ccc(/C(N)=N/OC(=O)Cc2cccs2)cc1	60*	?	-2	6	-6
COc1ccc(S(=O)(=O)O/N=C2\CCCc3ccccc32)cc1	0	6	1	72*	-1
COCC(=O)N1C[C@H]2[C@@H](c3ccccc31)[C@H](CO)N2C(=O)C1CCCC1	-3	/	/	-9	/
Cc1cccc(NC(=O)Nc2cccc(F)c2)n1	68*	20	/	-15	-11
CO[C@H](CN(C)S(=O)(=O)c1ccc(Cl)cc1)[C@H](C)CN(C(=O)Nc1ccccc1F)[C@H](C)CO	2	/	/	-2	/
CCCCN1C(=O)/C(=C2\SC(N3CCCCC3)=NC2=O)c2ccccc21	51*	107*	20	?	-1
CSc1nc(Cl)cc(Nc2ccc(O)cc2)n1	/	20	38*	/	-6
CCOc1nc(N2CCOCC2)nc(C)c1[N+](=O)[O-]	4	-6	33*	-3	-1
O=C1N=C(N2CCCCC2)SC1=C1CCCC1	32	17	9	/	7
COc1ccc(NC(=O)N(C)C[C@@H]2OCCCC[C@@H](C)Oc3ccc(NC(=O)c4ccccc4)cc3C(=O)N([C@H](C)CO)C[C@@H]2C)cc1	2	/	/	/	/
CN(C)/C=N/c1cnc(C(=O)c2ccc(Cl)cc2)n1C	45*	?	/	-1	36
CCc1ccc(C(=O)COC(=O)c2ccccc2OC)cc1	/	87*	50*	/	-39
O=C(NC1CCCC1)c1cccc2c1C(=O)c1ccc(N3CCCCC3)cc1S2(=O)=O	50*	/	4	0	19
CCC(=O)Nc1ccc2c(c1)C(=O)N(C)C[C@H](OC)[C@@H](C)CN(C(=O)c1ccc(F)cc1)[C@H](C)CO2	2	/	/	-10	/
COc1ccccc1C#Cc1cnc2c(c1)C(=O)N([C@@H](C)CO)C[C@@H](C)[C@H](CN(C)S(=O)(=O)c1cn(C)cn1)O2	0	/	/	0	/
SMILES	esBAF inh	MITF TRPM1 HTS	Wnt bcat act	Statin myotox sup	Rtt109 Vps75
O=C(NCCc1ccccc1)c1cccc(NC(=O)C2CCCC2)c1	48*	22	0	7	-9
Cc1noc(C)c1C(=O)OCC(=O)c1ccc[nH]1	9	-3	-2	-2	-14
C[C@H](CO)N1C[C@H](C)[C@@H](CN(C)Cc2ccccc2)Oc2ccc(NS(C)(=O)=O)cc2CC1=O	1	/	/	-11	/
O=C(Nc1nnc(-c2ccc(F)cc2)s1)c1ccco1	46*	106*	15	2	-1
O=C(C[C@@H]1C=C[C@@H](NC(=O)CN2CCOCC2)[C@H](CO)O1)NC1CCC1	5	/	/	2	/
O=C1c2ccncc2C(=O)N1CNc1ccc(Cl)cc1	/	0	60*	/	11
COC(=O)c1ccc(C)c(NS(=O)(=O)c2ccc3c(c2)OCCO3)c1	-7	-27	/	92*	22
Cn1c(SCC(=O)Nc2cccc(S(=O)(=O)NC3=NCCCCC3)c2)nnc1-c1ccncc1	/	4	-2	/	13
COc1ccc(C(=O)Nc2ccccc2C(=O)NCc2ccco2)cc1OC	17	/	48*	14	0
O=c1[nH]c(/C=C/c2cccc3ccccc23)nc2ccccc12	/	29	2	/	-15
CCOc1ccc(NC(=O)CSc2nccn2Cc2ccco2)cc1	21	49	10	0	17
COc1ccc2[nH]c(=O)c(CN(Cc3nnnn3Cc3ccccc3)CC3CCCO3)cc2c1 (configuration not stated)	-4	2	16	2	53*
O=C(COC(=O)C1CC2C=CC1C2)NCc1ccco1 (configuration not stated)	-5	-3	/	101*	10
COC(=O)c1ccc(NC(=O)c2cccc(OC)c2)cc1	47*	60	0	-23	-5
COC(=O)Cn1c(=NC(=O)c2ccc(Cl)s2)sc2cc(C)ccc21	27	85*	/	0	0
CCOc1cc(C)c(Cl)cc1S(=O)(=O)N(C)C	-11	2	/	15	7
S=C(Nc1nc2c(s1)CCCC2)NC1CC1	51*	52	11	-1	-6
O=C(c1cc(COc2ccc(-n3cncn3)cc2)on1)N1CCCC1	9	-4	1	3	-1
O=C(Cc1ccccn1)N[C@H]1CC[C@@H](CC(=O)N2CCCCC2)O[C@H]1CO	3	/	/	-6	/
COc1ccc(Cc2c(-c3ccc(F)cc3)nc3ccc(Br)cn23)c(C)c1	57*	/	22	-12	/
COC(=O)c1oc2ccc(OC)cc2c1N	32	45	/	-18	13
O=C1CC(c2ccc3c(c2)OCO3)c2cc3c(cc2N1)OCCO3 (configuration not stated)	1	-7	/	30	6
O=C(Nc1nnc(-c2ccccc2)s1)c1ccccc1F	70*	/	24	-5	-8
CNC(=O)C[C@H]1CC[C@@H]2[C@H](COc3ccc(NC(=O)Nc4cc(C)cc(C)c4)cc3C(=O)N2C)O1	-1	/	/	11	/
O=C(Nc1ccc2nc3n(c(=O)c2c1)CCCC3)c1cccc(F)c1	45*	72	9	-33	8
CCOC(=O)C1(CCSC)NC(c2ccco2)C2C(=O)N(CC)C(=O)C21 (configuration not stated)	6	7	-7	104*	5
CC(C)CCn1cnc2c(cnn2-c2ccc(F)cc2)c1=O	46*	23	/	-13	-7
c1ccc2nc3c(nc2c1)OCC1CCCCN31 (configuration not stated)	48*	55	22	-4	2
O=C(CC1CC2CCC1C2)NC1CCCCCCC1 (configuration not stated)	60*	29	12	-5	-4
Cc1nnc(Nc2ccc(O)cc2)[nH]c1=O	-2	-8	-15	107*	-6

High-throughput results deposited in PubChem by Broad Institute.
